Inconclusive results are not listed. Calls of active or inactive are those of the source. Rule for the calls: active = hit-call score of the fitted dose curve at least 0.9, where 1 is the maximum; inconclusive = response in the unintended direction; inactive = score below 0.9.

For this assay, the target named is Cytochrome P450 3A4 (Homo sapiens) (UniProt P08684). The experiment in a line: NVS_ADME_hCYP3A4: NovaScreen (NVS) CYP450-related Enzyme Activity (ADME) Assay for human CYP3A4 (AID 2283110). Here is the method: NVS_ADME_hCYP3A4 is a biochemical, single-readout assay that uses extracted gene-proteins from insect cells in a cell-free assay. Measurements were taken 0.33 hour after chemical dosing in a 96-well plate.NVS_ADME_hCYP3A4 is one of one assay component(s) measured or calculated from the NVS_ADME_hCYP3A4 assay. It is designed to make measurements of enzyme activity, a form of enzyme reporter, as detected with fluorescence intensity signals by Fluorescence technology.Data from the assay component NVS_ADME_hCYP3A4 was analyzed into 1 assay endpoint. This assay endpoint, NVS_ADME_hCYP3A4, was analyzed in the positive analysis fitting direction relative to Acetonitrile as the negative control and baseline of activity. Using a type of enzyme reporter, loss-of-signal activity can be used to understand changes in the enzymatic activity as they relate to the gene CYP3A4. Furthermore, this assay endpoint can be referred to as a primary readout, because this assay has produced multiple assay endpoints where this one serves a enzymatic activity function. To generalize the intended target to other relatable targets, this assay endpoint is annotated to the cyp intended target family, where the subfamily is xenobiotic metabolism.
Sequence of Cytochrome P450 3A4 (Homo sapiens) (P08684 whole entry, looked up): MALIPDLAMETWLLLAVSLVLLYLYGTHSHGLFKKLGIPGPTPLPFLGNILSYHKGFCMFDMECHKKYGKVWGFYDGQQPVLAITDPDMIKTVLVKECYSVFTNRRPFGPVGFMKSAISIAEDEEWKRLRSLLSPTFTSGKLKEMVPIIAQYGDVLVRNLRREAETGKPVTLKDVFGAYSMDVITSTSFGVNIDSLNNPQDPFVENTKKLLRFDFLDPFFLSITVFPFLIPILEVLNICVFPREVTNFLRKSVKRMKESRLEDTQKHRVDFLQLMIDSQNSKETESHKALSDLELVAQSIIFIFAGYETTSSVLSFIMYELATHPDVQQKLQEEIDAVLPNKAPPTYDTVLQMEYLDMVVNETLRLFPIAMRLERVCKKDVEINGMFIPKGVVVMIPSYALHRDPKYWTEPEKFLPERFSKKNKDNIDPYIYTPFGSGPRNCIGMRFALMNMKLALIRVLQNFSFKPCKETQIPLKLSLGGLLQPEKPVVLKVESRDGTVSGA
Binding assays used specific radioligands (tritiated, iodinated) with non-radioactive competitive displacement ligands in agonist or antagonist protocols (as indicated) and various reference compounds and inhibitors to titrate specific binding to receptors and transporters. Most enzyme assays (CYPs, kinases, phosphatases, proteases, HDACs) used recombinant protein and specific substrates (fluorescence mostly, some colorimetric and radioactive) and inhibitors, followed by a biochemical separation of substrate and product. All assays for the biochemical HTS were initially run in duplicate at a single concentration (10 uM for CYP450 assays and 25 uM for all others). […] Each assay was run with positive and negative controls, and concurrent controls on every plate. The follow-up (secondary) screen tested active chemical-pairs in concentration series, as well as a few additional assays not tested in the primary screen, some selected negative inactives, and several cases re-run in the concentration series for confirmatory purposes.
`Cc1occc1C(=O)Nc1ccc(C(=O)N2CCC(F)(F)/C(=C\C(=O)N3CCC(N4CCCCC4)CC3)c3ccccc32)cc1`: the molecule was classed as inactive.
As to `CN(C)C(=O)C1(N2CCCCC2)CCN(CC[C@@]2(c3ccc(Cl)c(Cl)c3)CN(C(=O)c3ccccc3)CCO2)CC1`, the AC50 is 0.586 µM (active).
On to `CCCOC(=O)c1cc(O)c(O)c(O)c1`, for which the result was inactive.
As for `CCOC(=O)O[C@H](C)OC(=O)c1ccc2c(c1)cc(C(=O)NC1CCN(C(C)C)CC1)n2Cc1cc(-c2ccc(Cl)s2)on1`, the concentration at half-maximal activity (AC50) was 9.45 µM (active).
As to `Cc1oc2c(NC(=O)c3c(Cl)cccc3Cl)cccc2c1C(C)(C)O`, the AC50 was 7.44 µM (active).
As for `NCc1cccc(C2CCN(C(=O)c3ccc(C#Cc4ccccc4F)o3)CC2)c1`, the half-maximal activity concentration (AC50) was 10 µM (active).
Take `COc1ccc2cc(S(=O)(=O)N[C@H](CC(=O)N[C@H](Cc3ccc(CN4[C@H](C)CCC[C@@H]4C)cc3)C(=O)N(C)C(C)C)c3ccc4c(c3)OCO4)ccc2c1`: the AC50 is 0.861 µM (active).
Consider `CCN(Cc1cccnc1)C(=O)c1cccc(Cl)c1[C@]1(C)C(=O)N(Cc2ccc(OC)cc2OC)c2ccc(Cl)cc21`, for which the half-maximal activity concentration (AC50) is 3.58 µM (active).
Consider `CC[C@H](NC(=O)c1cc(F)ccc1NS(=O)(=O)c1cccc2cccnc12)c1ccccc1`, for which the molecule was classed as inactive.
For the molecule `CCCCCCCCOC(=O)c1cc(O)c(O)c(O)c1`, the concentration at half-maximal activity (AC50) was 15.4 µM (active).
Same read-out and setting: the same measure for `CCN(CC)C(=O)c1cc(S(=O)(=O)Cc2ccccc2)c(N2CCC(c3ccccc3)CC2)cc1N(CC)CCN(C)C`: 4.11 µM (active).
For the molecule `O=C1c2ccccc2C(=O)N1CCc1noc(-c2ccc(CN3CCCCCC3)s2)n1`, the molecule was called inactive.

As usually defined, the AC50 is the midpoint of the concentration-response curve, whichever way the signal moves.
